Compounds with a hit are over-represented: about 6.2% of the library has one in this group of screens.
LASV entry inh: qHTS for Inhibitors of binding or entry into cells for Lassa Virus. 1.2% of 300,000 active. Lassa virus pseudotype entry inhibition, cell reporter. AID 540256, 2011. Potency, µM (top dose mostly 37.9 µM), usual class: inhibitors; calls by dose curve; tested in HEK293 cells; note: nearly all actives have a fitted effect of over 50% in size
Marburg entry inh: qHTS for inhibitors of binding or entry into cells for Marburg Virus | AID 540276, 2011 | 1.8% of 300,000 active | Marburg virus pseudotyped entry inhibition, cell reporter | Potency, µM (doses to about 37.8 µM), most hits filed as inhibitors; calls by dose curve; tested in HEK293 cells
FMDV inh: High Throughput Screening for Foot and Mouth Disease Virus Antivirals; FMDV antiviral cell-based qHTS; Potency, µM (doses to about 57.9 µM), actives largely listed as inhibitors; 1.2% of 410,000 active; AID 1159524, 2015; calls by dose curve; tested in HEK293T cells; note: read-out not given here; nearly all actives have a fitted effect of over 45% in size
HCMV inh: qHTS Assay for inhibitors of the human cytomegalovirus (HCMV); 4.5% of 410,000 active; activity change, negative = inhibition, % at 57.5 µM; HFF cells, HCMV-luciferase reporter, 72 h; active compounds read low; in the data active = activity change below about -60%; inconclusive = no clear call, values can overlap the other calls; inactive = above about -39%
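Compounds were evaluated in HFFs infected with an HCMV luciferase reporter virus (MOI 1 PFU/cell). Luciferase in lysates collected 72 h post infection served as the replication measure.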
Large screens that a line does not name were inactive; ! = not active in a repeat.

CCOc1ccccc1NC(=O)CSc1n[nH]c(=O)n1-c1ccccc1	none (no result: LASV entry inh, Marburg entry inh)
CCOC(=O)/C(=N\Nc1ncnc2ccccc12)c1ccc(C)cc1	LASV entry inh 1.12µM, Marburg entry inh inconclusive, FMDV inh inconclusive
COC(CN(C)S(=O)(=O)c1cc2c3c(c1)CCN3C(=O)CC2)OC	LASV entry inh inconclusive
O=C(CCCN1C(=O)/C(=C\c2ccco2)SC1=S)Nc1ccc2ccccc2c1	LASV entry inh inconclusive, Marburg entry inh inconclusive, HCMV inh -81.3
Cc1ccc(C)c(CN2C(=O)c3ccccc3S(=O)c3ccc(C(=O)NCc4ccccc4Cl)cc32)c1 (centres undefined)	Marburg entry inh inconclusive
COCCNC(=S)N/N=C(\C)c1ccc2cc(OC)ccc2c1	LASV entry inh 8.2µM, Marburg entry inh inconclusive, HCMV inh -75
COc1ccc(C2=CC(c3c(C)nn(-c4ccccc4)c3Cl)n3nnnc3N2)cc1OC (centres undefined)	LASV entry inh inconclusive, Marburg entry inh inconclusive, FMDV inh 18µM, HCMV inh inconclusive
Cc1cc2occ(CC(=O)N(C)CC(=O)Nc3cccc(F)c3)c2cc1C	Marburg entry inh inconclusive
CC1(C(=O)NCc2cccc3ccccc23)CCN1CCc1ccccc1 (centres undefined)	none (no result: LASV entry inh, Marburg entry inh)
C[C@@H](c1ccccc1)N1C[C@H](COCc2ccccc2)Oc2cc(N3CC[C@H](N(C)C)C3)ccc2S1(=O)=O	HCMV inh -60.5 (no result: LASV entry inh, Marburg entry inh)
Fc1ccc(NC(=S)NCCc2ccccc2)c(F)c1F	HCMV inh -74.3 (no result: FMDV inh)
O=C(C1CCC(CNS(=O)(=O)c2ccc(Br)s2)CC1)N1CCN(c2ccccc2)CC1 (centres undefined)	FMDV inh inconclusive
COc1ccc(/C=C2/SC(=S)N(CCCC(=O)Nc3ccc(O)cc3)C2=O)cc1	HCMV inh -99.6 (no result: LASV entry inh, Marburg entry inh)
S=C(NCCc1ccccc1)Nc1cnc2ccccc2c1	HCMV inh -63.2 (no result: LASV entry inh, Marburg entry inh)
COc1ccc2cc(CN(Cc3ccco3)C(c3nnnn3C3CCCCC3)C(C)C)c(=O)[nH]c2c1 (centres undefined)	FMDV inh 16µM
CCCCCCn1c2c(c(=N)c3c1CCC3)CCC2	LASV entry inh 3.7µM, Marburg entry inh 8.2µM, FMDV inh inconclusive, HCMV inh -104
Cc1ccc(OCc2nnc(SCC(=O)Nc3cccc4ccccc34)n2-c2ccccc2)cc1	LASV entry inh inconclusive, Marburg entry inh 12.6µM
CCCCn1c2c(c(=N)c3c1CCC3)CCC2	LASV entry inh inconclusive, Marburg entry inh inconclusive, FMDV inh inconclusive, HCMV inh -89
Cc1cc(C([O-])=C(C(=S)Nc2ccc(F)cc2)[n+]2ccccc2)c(C)n1-c1ccc(F)cc1	none
Cc1nnc(SCC(=O)Nc2sccc2C#N)n1Cc1ccccc1	Marburg entry inh inconclusive
N#C/C(=C\c1ccc(O)cc1)C(=O)O	HCMV inh -73! (no result: LASV entry inh, Marburg entry inh)
CC(=O)c1cc(-c2ccccc2)n(CC(=O)NC2CCCCCC2)c1C	HCMV inh active (no result: Marburg entry inh)
CC(=O)Nc1ccc(NC(=O)COC(=O)Cn2cnc3ccccc32)cc1	none
CCOP(=O)(OCC)c1cccc(O)c1	HCMV inh -65.0
Nc1c(N(CCO)C(=O)c2ccccc2OCc2ccccc2Cl)c(=O)[nH]c(=O)n1Cc1ccccc1	LASV entry inh inconclusive
CCOC(=O)C1=C[C@@H](C(C)(C)C)N(S(=O)(=O)c2ccc(C)cc2)[C@H]1c1ccc(OC)cc1	HCMV inh -64 (no result: LASV entry inh, Marburg entry inh)
CCC(C)C1NC(=O)C2CCCN2C(=O)C(CC(C)C)OC(=O)CCNC(=O)C(C)N(C)C(=O)C(C(C)C)N(C)C1=O (centres undefined)	LASV entry inh 3.16µM, Marburg entry inh 2µM, HCMV inh -86.8
Cc1ccnc(NC(=O)c2ccc(OCC3CCCO3)cc2)c1 (centres undefined)	LASV entry inh 6.31µM, Marburg entry inh 3.55µM, FMDV inh 15.8µM
Fc1ccccc1COc1ccc(C(=S)N2CCCC2)cc1	none (no result: LASV entry inh, Marburg entry inh)
CCOc1ccc2nc(NC(=O)c3ccc(OCC4CCCO4)cc3)sc2c1 (centres undefined)	FMDV inh 17.8µM, HCMV inh inconclusive
Cc1ccnc2nc(C(=O)OCC(=O)NCCc3ccc(Cl)cc3)nn12	none
COc1ccc(OCCCn2c(=O)oc3ccc(C)cc32)cc1	none
CCC(CC)NC(=O)c1cc(OC)c(OC)cc1[N+](=O)[O-]	Marburg entry inh inconclusive
Cc1cc(-c2ccccc2)cc(C)[n+]1Cc1ccccc1	FMDV inh inconclusive, HCMV inh -93 (no result: LASV entry inh, Marburg entry inh)
CCN(CC)C(=O)c1ccc(NC(=O)c2cccc(S(=O)(=O)N3CCN(Cc4ccccc4)CC3)c2)cc1	Marburg entry inh inconclusive, FMDV inh inconclusive, HCMV inh -78
COc1ccc(CN(CC(=O)NC2CCCC2)C(=O)CN2C(=O)COc3ccccc32)cc1	none
CCOC(=O)n1c(=O)oc2ccccc21	HCMV inh -96.0
O=C(CN1CCN(CC(=O)Nc2ccccc2Cc2ccccc2)CC1)Nc1ccccc1Cl	Marburg entry inh inconclusive
CC(=O)C1C(C)CC2C3CCC4CC(=O)CCC4(C)C3CCC21C (centres undefined)	none
CC(=O)Nc1cccc(NC(=O)c2cccc(S(=O)(=O)N3CCN(Cc4ccccc4)CC3)c2)c1	none
Cc1ccc(C(=O)NC2CC3CCC(C2)N3)cc1 (centres undefined)	HCMV inh inconclusive (no result: LASV entry inh, Marburg entry inh)
C=CC[n+]1c(-c2ccc(OCC)cc2)csc1NNC(=O)Nc1ccccc1	LASV entry inh inconclusive, HCMV inh -88 (no result: FMDV inh)
O=C(C1CCCO1)N1CCN(C(=S)Nc2ccc(Cl)c(Cl)c2)CC1 (centres undefined)	LASV entry inh 10µM, Marburg entry inh inconclusive
CC1CCN(c2ccc(NC(=O)c3ccc(Br)o3)cc2)CC1	LASV entry inh 10µM, Marburg entry inh inconclusive
O=C(CF)NC(NC(=S)Nc1cccc([N+](=O)[O-])c1)C(Cl)(Cl)Cl (centres undefined)	HCMV inh -69.8
COc1ccccc1NC(=S)N(CCN1CCOCC1)Cc1ccccc1F	LASV entry inh inconclusive, Marburg entry inh inconclusive, HCMV inh -60.7
O=CNc1ccc2c(c1)Cc1cc([N+](=O)[O-])ccc1-2	Marburg entry inh inconclusive
Cc1cc(O)cc(C)c1NS(=O)(=O)c1ccc2ccccc2c1	HCMV inh -83 (no result: LASV entry inh, Marburg entry inh)
O=C(CSc1n[nH]c(-c2ccccc2O)n1)N1CCOCC1	LASV entry inh inconclusive
CC(=O)c1cc2ccc(O)cc2oc1=O	none (no result: LASV entry inh, Marburg entry inh)
Cc1ccc(C(=O)N/N=C\c2ccc[nH]2)cc1[N+](=O)[O-]	LASV entry inh 8.91µM, Marburg entry inh 4.47µM
Cc1[nH]n2c(=O)cc(-c3ccc(Cl)cc3)nc2c1-c1ccccc1	LASV entry inh 2.5µM, Marburg entry inh 11µM, FMDV inh inconclusive, HCMV inh -107
Fc1ccc(-c2cc3nc(-c4ccccc4)cc(N4CCN(CCN5CCOCC5)CC4)n3n2)cc1	Marburg entry inh inconclusive, HCMV inh -70.8
CCOc1ccc(-c2n[nH]c3c2C(c2cccs2)N(c2ccc(Br)cc2)C3=O)cc1 (centres undefined)	LASV entry inh inconclusive, Marburg entry inh inconclusive, FMDV inh inconclusive, HCMV inh -99
Cc1ccc(S(=O)(=O)N2[C@@H](c3ccc(Cl)cc3)C(C(=O)O)=CC[C@H]2c2ccc(Cl)c(Cl)c2)cc1	HCMV inh -64 (no result: LASV entry inh, Marburg entry inh)
CCN1CCN(C(=O)c2cc(-c3ccc(Cl)s3)nc3ccccc23)CC1	none (no result: LASV entry inh, Marburg entry inh)
COc1cccc(CCNCc2cccc(C(F)(F)F)c2)c1	Marburg entry inh inconclusive

From PubChem BioAssay
